# Assay results from the supplement of paper PMC8728848.
# The sample as a whole holds a higher share of the strongest signals than the screen did.
# B1: AT5G01260(PC)(40) (Arabidopsis thaliana), Q9LFB0 (protein)
# chain: MIGIGRTLTSSSPSKIILEDLPPGIYRYGTEIFTSVPRKTFHHIKFLRLDSAQSSRILKPVPLRSSSIKDSQVNVEDEEIEASNKTVRVRFQLRKECVFGEHFFIVGDDPVFGGLWDPETALPLNWSDGNVWTVDLDLPVGRLVEFKLLLKAQTGEILWQPGPNRALETWETNKTIRICEDWDNADLQMMIEEDFVPYTNISSIGSEDEDEVLGSVQQNSSVVAVENAGYVSDESAQNSSFSIQSEKTMEPSNGALTAREVIKEAMFTEEESPVLVPGLIPLSDLDNEQVEVINEGKAETFPEVDKKQEPKAERNKKAKVKAISLFEKSEQEAVKSVEQRQYNAVEEEQQRLETEPLGTPDVLFENDIQWGRRTLYKLLSNFRLF
# Tests used:
# Assay in all cases: glycan array binding signal (z-score within array); higher = stronger binding
# Conditions in all cases: glycan notation: IUPAC condensed, linker removed
# [1] = molecular target: Fuc(a1-2)Gal(b1-3)GalNAc(b1-3)Gal
# In short: (§1)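 Negative Z-scores can be read as non-binding. The Z-score is calculated within each array and then averaged across arrays of one protein sequence at different concentrations or buffers and across linkers. Arrays, 3228 in all, were curated from the Consortium for Functional Glycomics database and kept only where the protein sequence was available.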
# Fuc(a1-2)Gal(b1-3)GlcNAc = molecular target: Fuc(a1-2)Gal(b1-3)GlcNAc
# In short: as §1
# [2] = molecular target: Fuc(a1-2)Gal(b1-3)GlcNAc(b1-3)[Gal(b1-4)GlcNAc(b1-6)]Gal(b1-4)Glc
# In short: as §1
# [3] = molecular target: Fuc(a1-2)Gal(b1-4)GlcNAc(b1-3)Gal(b1-4)GlcNAc(b1-3)Gal(b1-4)GlcNAc
# In short: as §1
# [4] = molecular target: Fuc(a1-2)Gal(b1-4)[Fuc(a1-3)]GlcNAc
# In short: as §1
# [5] = molecular target: Fuc(a1-2)Gal(b1-4)[Fuc(a1-3)]GlcNAc(b1-2)[Fuc(a1-2)Gal(b1-4)[Fuc(a1-3)]GlcNAc(b1-4)]Man(a1-3)[Fuc(a1-2)Gal(b1-4)[Fuc(a1-3)]GlcNAc(b1-2)Man(a1-6)]Man(b1-4)GlcNAc(b1-4)GlcNAc
# In short: as §1
# [6] = molecular target: Fuc(a1-2)[Gal(a1-3)]Gal(b1-3)GlcNAc
# In short: as §1
# [7] = molecular target: Fuc(a1-2)[Gal(a1-3)]Gal(b1-4)GlcNAc(b1-2)Man
# In short: as §1
# [8] = molecular target: Fuc(a1-2)[Gal(a1-3)]Gal(b1-4)GlcNAc(b1-6)GalNAc
# In short: as §1
# [9] = molecular target: Fuc(a1-2)[GalNAc(a1-3)]Gal(b1-4)GlcNAc(b1-2)Man(a1-3)[Fuc(a1-2)[GalNAc(a1-3)]Gal(b1-4)GlcNAc(b1-2)Man(a1-6)]Man(b1-4)GlcNAc(b1-4)GlcNAc
# In short: as §1
# [10] = molecular target: Fuc(a1-2)[GalNAc(a1-3)]Gal(b1-4)GlcNAc(b1-6)GalNAc
# In short: as §1
# [11] = molecular target: Fuc(a1-2)[GalNAc(a1-3)]Gal(b1-4)[Fuc(a1-3)]GlcNAc(b1-3)GalNAc
# In short: as §1
# [12] = molecular target: Fuc(a1-3)[Gal(b1-4)]GlcNAc(b1-3)Gal(b1-3)[Fuc(a1-4)]GlcNAc
# In short: as §1
# [13] = molecular target: Fuc(a1-3)[Gal(b1-4)]GlcNAc(b1-3)Gal(b1-4)[Fuc(a1-3)]GlcNAc
# In short: as §1
# [14] = molecular target: Fuc(a1-3)[Gal(b1-4)]GlcNAc(b1-3)Gal(b1-4)[Fuc(a1-3)]GlcNAc(b1-3)Gal(b1-4)[Fuc(a1-3)]GlcNAc
# In short: as §1
# [15] = molecular target: Fuc(a1-3)[GalNAc(b1-4)]GlcNAc
# In short: as §1
# [16] = molecular target: Gal(a1-3)Gal(b1-3)[Fuc(a1-4)]GlcNAc(b1-2)Man(a1-3)[Gal(a1-3)Gal(b1-3)[Fuc(a1-4)]GlcNAc(b1-2)Man(a1-6)]Man(b1-4)GlcNAc(b1-4)GlcNAc
# In short: as §1
# [17] = molecular target: Gal(a1-3)Gal(b1-4)GlcNAc(b1-6)GalNAc
# In short: as §1
# Gal(a1-3)GalNAc = molecular target: Gal(a1-3)GalNAc
# In short: as §1
# [18] = molecular target: Gal(a1-3)[Gal(a1-4)]Gal(b1-4)GlcNAc
# In short: as §1
# Gal(a1-4)Gal(b1-4)Glc = molecular target: Gal(a1-4)Gal(b1-4)Glc
# In short: as §1
# [19] = molecular target: Gal(b1-3)GalNAc(b1-4)Gal(b1-4)Glc
# In short: as §1
# [20] = molecular target: Gal(b1-3)GlcNAc(b1-2)Man(a1-3)[Gal(b1-3)GlcNAc(b1-2)Man(a1-6)]Man(b1-4)GlcNAc(b1-4)GlcNAc
# In short: as §1
# [21] = molecular target: Gal(b1-3)GlcNAc(b1-6)[Gal(b1-3)]GalNAc
# In short: as §1
# Gal(b1-3)GlcNAc6S = molecular target: Gal(b1-3)GlcNAc6S
# In short: as §1
# [22] = molecular target: Gal(b1-3)[Fuc(a1-4)]GlcNAc(b1-2)Man(a1-3)[Gal(b1-3)[Fuc(a1-4)]GlcNAc(b1-2)Man(a1-6)]Man(b1-4)GlcNAc(b1-4)[Fuc(a1-6)]GlcNAc
# In short: as §1
# [23] = molecular target: Gal(b1-3)[GlcNAc(b1-6)]GalNAc
# In short: as §1
# [24] = molecular target: Gal(b1-4)GalNAc(a1-3)[Fuc(a1-2)]Gal(b1-4)GlcNAc
# In short: as §1
# Gal(b1-4)GlcNAc = molecular target: Gal(b1-4)GlcNAc
# In short: as §1
# [25] = molecular target: Gal(b1-4)GlcNAc(b1-2)Man(a1-3)[GlcNAc(b1-2)Man(a1-6)]Man(b1-4)GlcNAc(b1-4)GlcNAc
# In short: as §1
# [26] = molecular target: Gal(b1-4)GlcNAc(b1-2)[Gal(b1-4)GlcNAc(b1-4)]Man(a1-3)[GlcNAc(b1-4)][Gal(b1-4)GlcNAc(b1-2)[Gal(b1-4)GlcNAc(b1-6)]Man(a1-6)]Man(b1-4)GlcNAc(b1-4)GlcNAc
# In short: as §1
# [27] = molecular target: Gal(b1-4)GlcNAc(b1-2)[Gal(b1-4)GlcNAc(b1-6)]Man(a1-6)[Gal(b1-4)GlcNAc(b1-2)Man(a1-3)]Man(b1-4)GlcNAc(b1-4)GlcNAc
# In short: as §1
# [28] = molecular target: Gal(b1-4)GlcNAc(b1-2)[Gal(b1-4)GlcNAc(b1-6)]Man(a1-6)[Gal(b1-4)GlcNAc(b1-2)Man(a1-3)]Man(b1-4)GlcNAc(b1-4)[Fuc(a1-6)]GlcNAc
# In short: as §1
# [29] = molecular target: Gal3S(b1-4)[Fuc(a1-3)]Glc6S
# In short: as §1
# Gal6S(b1-3)GlcNAc6S = molecular target: Gal6S(b1-3)GlcNAc6S
# In short: as §1
# [30] = molecular target: GalNAc(a1-3)GalNAc(b1-3)Gal(a1-4)Gal(b1-4)Glc
# In short: as §1
# [31] = molecular target: GalNAc(b1-3)Gal(a1-4)Gal(b1-4)GlcNAc
# In short: as §1
# [32] = molecular target: GalNAc(b1-3)Gal(a1-6)Gal(b1-4)Glc
# In short: as §1
# GalNAc(b1-4)GlcNAc = molecular target: GalNAc(b1-4)GlcNAc
# In short: as §1
# [33] = molecular target: GlcNAc(a1-4)Gal(b1-4)GlcNAc(b1-3)Gal(b1-4)Glc
# In short: as §1
# [34] = molecular target: GlcNAc(b1-2)Man(a1-3)[GlcNAc(b1-2)Man(a1-6)]Man(b1-4)GlcNAc(b1-4)GlcNAc
# In short: as §1
# [35] = molecular target: GlcNAc(b1-3)Gal(b1-4)GlcNAc(b1-3)Gal(b1-4)GlcNAc(b1-2)[GlcNAc(b1-3)Gal(b1-4)GlcNAc(b1-3)Gal(b1-4)GlcNAc(b1-6)]Man(a1-6)[GlcNAc(b1-3)Gal(b1-4)GlcNAc(b1-3)Gal(b1-4)GlcNAc(b1-2)Man(a1-3)]Man(b1-4)GlcNAc(b1-4)[Fuc(a1-6)]GlcNAc
# In short: as §1
# [36] = molecular target: GlcNAc(b1-4)[GlcNAc(b1-6)]GalNAc
# In short: as §1
# [37] = molecular target: GlcNAc6S(b1-3)Gal(b1-4)GlcNAc
# In short: as §1
# Neu5Ac(a2-3)Gal = molecular target: Neu5Ac(a2-3)Gal
# In short: as §1
# [38] = molecular target: Neu5Ac(a2-3)Gal(b1-3)GlcNAc(b1-2)Man
# In short: as §1
# [39] = molecular target: Neu5Ac(a2-3)Gal(b1-3)[Neu5Ac(a2-6)]GalNAc
# In short: as §1
# [40] = molecular target: Neu5Ac(a2-3)Gal6S(b1-4)GlcNAc
# In short: as §1
# Neu5Ac(a2-3)GalNAc = molecular target: Neu5Ac(a2-3)GalNAc
# In short: as §1
# [41] = molecular target: Neu5Ac(a2-6)Gal(b1-4)GlcNAc(b1-2)Man(a1-6)[Gal(b1-4)GlcNAc(b1-2)Man(a1-3)]Man(b1-4)GlcNAc(b1-4)GlcNAc
# In short: as §1
# [42] = molecular target: Neu5Ac(a2-6)Gal(b1-4)GlcNAc(b1-3)Gal(b1-4)GlcNAc(b1-2)Man(a1-3)[Neu5Ac(a2-6)Gal(b1-4)GlcNAc(b1-3)Gal(b1-4)GlcNAc(b1-2)Man(a1-6)]GalNAc
# In short: as §1
# [43] = molecular target: Neu5Ac(a2-6)Gal(b1-4)GlcNAc(b1-3)Gal(b1-4)[Fuc(a1-3)]GlcNAc(b1-3)Gal(b1-4)[Fuc(a1-3)]GlcNAc
# In short: as §1
# [44] = molecular target: Neu5Ac(a2-6)Gal(b1-4)GlcNAc(b1-3)[Neu5Ac(a2-6)Gal(b1-4)GlcNAc(b1-6)]GalNAc
# In short: as §1
# [45] = molecular target: Neu5Ac(a2-8)Neu5Ac(a2-8)Neu5Ac
# In short: as §1
# Neu5Ac(b2-6)GalNAc = molecular target: Neu5Ac(b2-6)GalNAc
# In short: as §1
# [46] = molecular target: Neu5Gc(a2-3)Gal(b1-3)GlcNAc
# In short: as §1
binder,measurement,setting,value
B1,glycan array binding signal (z-score),[1],-0.3
same,glycan array binding signal (z-score),Fuc(a1-2)Gal(b1-3)GlcNAc,-0.85
same,glycan array binding signal (z-score),[2],-0.343
same,glycan array binding signal (z-score),[3],-0.994
same,glycan array binding signal (z-score),[4],-0.291
same,glycan array binding signal (z-score),[5],0.175
same,glycan array binding signal (z-score),[6],0.172
same,glycan array binding signal (z-score),[7],-0.675
same,glycan array binding signal (z-score),[8],-0.256
same,glycan array binding signal (z-score),[9],-0.648
same,glycan array binding signal (z-score),[10],-0.387
same,glycan array binding signal (z-score),[11],7.04
same,glycan array binding signal (z-score),[12],0.431
same,glycan array binding signal (z-score),[13],-0.975
same,glycan array binding signal (z-score),[14],1.89
same,glycan array binding signal (z-score),[15],1.78
same,glycan array binding signal (z-score),[16],0.054
same,glycan array binding signal (z-score),[17],-0.159
same,glycan array binding signal (z-score),Gal(a1-3)GalNAc,2.32
same,glycan array binding signal (z-score),[18],9.44
same,glycan array binding signal (z-score),Gal(a1-4)Gal(b1-4)Glc,1.85
same,glycan array binding signal (z-score),[19],2.16
same,glycan array binding signal (z-score),[20],0.891
same,glycan array binding signal (z-score),[21],-0.659
same,glycan array binding signal (z-score),Gal(b1-3)GlcNAc6S,0.146
same,glycan array binding signal (z-score),[22],0.147
same,glycan array binding signal (z-score),[23],0.411
same,glycan array binding signal (z-score),[24],-0.618
same,glycan array binding signal (z-score),Gal(b1-4)GlcNAc,0.708
same,glycan array binding signal (z-score),[25],-0.702
same,glycan array binding signal (z-score),[26],-0.552
same,glycan array binding signal (z-score),[27],0.037
same,glycan array binding signal (z-score),[28],0.414
same,glycan array binding signal (z-score),[29],4.34
same,glycan array binding signal (z-score),Gal6S(b1-3)GlcNAc6S,-0.529
same,glycan array binding signal (z-score),[30],-0.513
same,glycan array binding signal (z-score),[31],2.47
same,glycan array binding signal (z-score),[32],-0.39
same,glycan array binding signal (z-score),GalNAc(b1-4)GlcNAc,8.76
same,glycan array binding signal (z-score),[33],-0.389
same,glycan array binding signal (z-score),[34],-0.443
same,glycan array binding signal (z-score),[35],0.144
same,glycan array binding signal (z-score),[36],0.541
same,glycan array binding signal (z-score),[37],1.26
same,glycan array binding signal (z-score),Neu5Ac(a2-3)Gal,-0.106
same,glycan array binding signal (z-score),[38],-0.011
same,glycan array binding signal (z-score),[39],-0.391
same,glycan array binding signal (z-score),[40],-0.571
same,glycan array binding signal (z-score),Neu5Ac(a2-3)GalNAc,-0.206
same,glycan array binding signal (z-score),[41],-0.165
same,glycan array binding signal (z-score),[42],0.243
same,glycan array binding signal (z-score),[43],-0.054
same,glycan array binding signal (z-score),[44],0.077
same,glycan array binding signal (z-score),[45],-0.58
same,glycan array binding signal (z-score),Neu5Ac(b2-6)GalNAc,-0.728
same,glycan array binding signal (z-score),[46],-0.145
